In ChEMBL document CHEMBL3988442, “University of Dundee, Small-Polar-MMV Screening Library” (2021):
Among all 48,000 compounds or so, about 13,000 (27%) showed an effect of 50% or more. The list shows a part of the results.

System: Wolbachia pipientis
Assay: Anti-Wolbachia Cell-Based Screen
Type: functional
Set-up: scale not given: in the data most compounds retested in dose-response had high values
Details: 5 µM

In order of falling “Percent Effect” value:
1. Cc1cc(C(=O)N2CCCC(n3ccnc3)C2)c(C)n1C1CC1 (stereo unspecified)  137.5%
2. CN(CCCc1cnn(C)c1)Cc1cc2n(n1)CCNC2  121.7%
3. Cc1cc(C(=O)N2CCCC(n3cccn3)C2)c(C)n1C1CC1 (stereo unspecified)  121.6%
4. COCCn1c(=O)n(C)c(=O)c2ccc(C3CCC(CN)CC3)nc21.Cl (stereo unspecified)  114.4%
5. COc1cc2c(c(OC)c1OC)CCN(CCN1CCCCC1)CC2  112.9%
6. Cc1oncc1C(=O)N[C@@H]1CN(Cc2ccco2)C[C@@H]2CCCO[C@@H]21.O=C(O)C(F)(F)F  107.8%
7. Cc1oncc1C(=O)N[C@@H]1CN(Cc2ccoc2)C[C@@H]2CCCO[C@@H]21.O=C(O)C(F)(F)F  105.5%
8. CN(CCCc1cnn(C)c1)Cc1cc2n(n1)CCCNC2  97.92%
9. CNc1cc(C2CN(Cc3cccnc3NC)CCO2)nc(C)n1 (stereo unspecified)  96.43%
10. CN(CCCc1cnn(C)c1)Cc1cc2n(n1)CCCN(C)C2  94.13%
11. O=C(N[C@@H]1CN(Cc2ccoc2)C[C@@H]2CCCO[C@@H]21)C1CCC1  85.36%
12. COc1cc2c(c(OC)c1OC)CCN(CCn1nc(C)cc1C)CC2  72.3%
13. COc1cc2c(c(OC)c1OC)CCN(CCn1cncn1)CC2  66.41%
14. COCCn1c(=O)n(C)c(=O)c2ccc(C3CCN(C(C)=O)CC3)nc21  55.11%
15. COc1ccc(CN2CCn3cncc3C2)cc1Cn1cncn1  18.87%
16. CC(NC(=O)N(C)Cc1ccc2c(c1)OCO2)c1nncn1C (stereo unspecified)  16.38%
17. CCn1cc(CN2CCCn3nc(CNC(=O)N(C)C)cc3C2)cn1  15.22%
18. CN(CCCc1cnn(C)c1)C(=O)C1CCN(C(=O)C2CCC2)CC1  14.43%
19. CNc1ncc(CN(C)Cc2cc3n(n2)CCNC3)cn1  11.28%
20. CCOC(=O)C1CCN(Cc2c(O)ccc3oc4c(c23)CCCC4)CC1  10.57%
21. CC1(c2ccccc2)CCC(=O)N(CCN2CCOCC2)C1 (stereo unspecified)  8.315%
22. CCC(=O)N1CCc2[nH]cnc2C12CCN(C(=O)c1snnc1C)CC2  7.824%
23. Cc1ccn(CCNc2ncnc3c2CCN(S(C)(=O)=O)CC3)n1  5.573%
24. CCCc1cncnc1N1CCC(NCc2ccncc2)CC1  5.564%
25. Cc1nn2cccnc2c1C(=O)N1CCCC(n2ccnc2)C1 (stereo unspecified)  4.541%
26. CN(Cc1cc2n(n1)CCCNC2)Cc1cc(-c2ccncc2)no1  4.022%
27. c1ccc(CCCN2CCN(CCn3cncn3)CC2)cc1  3.655%
28. COc1ccc(Cc2nnc3n2N=C(C(C)(C)C)CS3)cc1  3.244%
29. Cn1ncc(C(=O)N2CCCC(n3cccn3)C2)c1C1CC1 (stereo unspecified)  3.227%
30. Cc1ccn(C)c(=O)c1NC(=O)N(C)Cc1cccc(OC(C)C)c1  2.513%
31. O=C(C1CC=CC1)N1C[C@@H]2CN(Cc3ccsc3)CCO[C@@H]2C1.O=C(O)C(F)(F)F  1.635%
32. Cc1ccc(C2CN(Cc3cnc(-c4ccccn4)s3)CCO2)o1 (stereo unspecified)  1.384%
33. CS(=O)(=O)N[C@@H]1CN(Cc2ccco2)C[C@@H]2CCCO[C@@H]21.O=C(O)C(F)(F)F  1.285%
34. COc1cc2c(cc1OC)CN(C(=O)Cn1nc(C)cc1C)CC2  1.135%
35. Cc1nnc2n1CC(CNc1cnc3ccccc3n1)CC2 (stereo unspecified)  0.6716%
36. COc1cc2c(cc1OC)CCN(C(=O)Cn1nc(C)cc1C)CC2  0.6612%
37. CNC(=O)[C@@H]1C[C@@H](NC(=O)Cc2cccs2)CN1C1CCOCC1  0.5082%
38. Cc1cc(C(=O)N2CCCC(n3cncn3)C2)c(C)n1C1CC1 (stereo unspecified)  0.2394%
39. CC(=O)N1CCC(c2nn(C)c(=O)n2-c2ccccc2)CC1  -1.019%
40. CN(Cc1cc2n(n1)CCNC2)Cc1noc(C2CCC2)n1  -1.079%
41. COc1ccc(-c2nccn2CCN2CCCCC2)c(OC)c1OC  -1.363%
42. COc1cc(C)cc(C(C(=O)O)N(C)CCN2CCCC2)c1OC (stereo unspecified)  -1.945%
43. CNc1cc(C)nc(C2CN(Cc3ccc(C)nc3)CCO2)c1 (stereo unspecified)  -3.28%
44. Cc1oncc1C(=O)N[C@@H]1CN(c2ncccn2)C[C@@H]2CCCO[C@@H]21.O=C(O)C(F)(F)F  -3.566%
45. Cc1nc2ccccn2c1CN1C[C@@H](CN2CCOCC2)[C@@H](CO)C1  -3.894%
46. CC(C)CCN(C)C(=O)c1cc(CN2CCC(O)CC2)on1  -4.489%
47. CN(C)[C@@H]1CN(Cc2ccoc2)C[C@@H]2CCCO[C@@H]21.O=C(O)C(F)(F)F.O=C(O)C(F)(F)F  -4.757%
48. O=C(CC1CC1)N[C@@H]1CN(Cc2ccoc2)C[C@@H]2CCCO[C@@H]21  -6.81%
49. CC(C)=CCN1CCN(CCCc2ccccc2)[C@H]2CS(=O)(=O)C[C@H]21  -6.821%
50. COCCN1C(=O)[C@H]2CC[C@@H]1CN(c1nccc(C3CCCC3)n1)C2  -7.608%
51. O=C(CC1CC1)N[C@@H]1CN(Cc2ccco2)C[C@@H]2CCCO[C@@H]21.O=C(O)C(F)(F)F  -7.613%
52. Cn1cc(N2CCC(Nc3ccc4nccnc4n3)C2=O)cn1 (stereo unspecified)  -8.237%
53. COCCN1CCC(c2nc3c([nH]2)CC(C)(C)CNC3=O)C1 (stereo unspecified)  -9.937%
54. CS(=O)(=O)CCNC(=O)N(Cc1ccoc1)C1CCCCC1  -12.04%
55. Cc1cc(N2CCC(n3cc(CN4CCSCC4)nn3)CC2)ccn1  -12.68%
56. O=C(O)[C@@]12CN(c3cnccn3)C[C@@H]1CN(C1CCOCC1)C2  -13.72%
57. CSCC(C)(O)CNC(=O)c1cccc(Cl)c1Cl (stereo unspecified)  -18.01%
58. COCCn1ccnc1C1CCN(C(=O)C(O)c2ccc(F)cc2)CC1 (stereo unspecified)  -18.13%
59. CN(Cc1cc2n(n1)CCCNC2)Cc1ccno1  -18.26%
60. CCOc1cccc(CCNC(=O)Cc2ccn[nH]2)n1  -27.67%
61. COC(CNC(=O)c1ccc(NC(C)=O)cc1)c1cccc(Cl)c1 (stereo unspecified)  -77.03%
